The sample as a whole holds a higher share of hits than the screen did.
TTR transcr act = activators of transthyretin transcription | activation, % at 16.7 µM | SH-SY5Y TTR promoter Gaussia luciferase, luminescence; 100% = recombinant luciferase protein wells | 92,000 compounds, 1.3% hits;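 active = activation above the mean of all tested compounds plus 3 SD, cut at about 9.5% in these data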;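 also: cells exposed to compounds for one day before reading; 0% = median of all test compound wells on the plate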
TTR inh HuH7 = HuH7 TTR transcription inhibition, counter-screen; shares compounds with TTR transcr act; HuH7 TTR promoter-Gaussia luciferase reporter, luminescence; inhibition, % at 16.7 µM; 1,100 compounds, 4% hits;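 active = average inhibition above the solvent-only control wells' mean plus 3 SD, cut at about 15% in these data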;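 also: 0% = cells with DMSO only and 100% = cells with inhibitor control FD; inhibitors lower well luminescence so higher value means more inhibition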
TTR act confirm = confirmation of human transthyretin transcription activators; shares compounds with TTR transcr act; SHSY5Y TTR promoter Gaussia luciferase, luminescence; 100% = purified Lucia enzyme wells, no cells; activation, % at 16.7 µM; 1,100 tested, under 10 active; AID 1117280;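 active = mean activation above a set limit taken from the earlier primary screen, cut at about 11% in these data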;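 also: 0% = DMSO-treated cells and 100% = recombinant Lucia luciferase without cells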
* = called active by the depositor.

SMILES	TTR transcr act	others
CC(C)Oc1ccc(CNC(=S)N/N=C/c2ccc([N+](=O)[O-])cc2)cc1	2.0
S=C(NC1CCCC1)N1CCN(c2ccccn2)CC1	4.5
COc1cccc(C(=O)COc2ccccc2N2C(=O)C3C4C=CC(C4)C3C2=O)c1 (stereo not given)	-0.5
COCC(=O)N(C)c1nnc(-c2cnc(C)cn2)s1	9.7*	TTR inh HuH7=-8.3;TTR act confirm=-1.0
O=C(CCc1ccccc1)N1CCCC1	11.4*	TTR inh HuH7=-4.6;TTR act confirm=-0.3
C[C@H]1[C@@H](NC(=O)c2cccc(N(C)C)c2)CC[C@@]23CCCN2C(=O)CCC[C@@H]13	-0.7
CC1CCCN(C(=O)CCc2ccccc2)C1 (stereo not given)	1.2
CC(C)CN1C(=O)C[C@@]2(C(=O)N(C)c3ccc(NC(=O)C(F)(F)F)cc32)C1c1ccccc1 (stereo not given in full)	5.0
COc1ccc(-c2cc(=O)c3c(C)cc(O)cc3o2)cc1	-2.2
O=C1OCC(O)=C1Cc1ccccc1	5.4
CN(C)S(=O)(=O)c1cccc(NC(=O)CSc2nncn2C)c1	11.5*	TTR inh HuH7=-5.8;TTR act confirm=5.0
COC(=O)[C@]12C[C@H](CC(=O)NCC3CCCCC3)C(=O)N(Cc3cccc4ccccc34)C1=C[C@H](C(C)C)O[C@@H]2C1CC1	-0.7
CN(CCc1ccccc1)C(=O)c1cccc(NC(=O)Cc2cccc(NC(=O)C3CCN(C(=O)C4CCCC4)CC3)c2)c1	-0.2
COc1ccc(-c2noc(CCC(=O)Nc3nc4ccccc4s3)n2)cc1	6.1
COc1ccc(-c2cn(CCO)c(-c3ccc(Cl)nc3)n2)cc1	-2.1
COc1cccc(NC(=O)Nc2c(-c3ccc(C(F)(F)F)cc3)nc3ncccn23)c1	-0.6
CC(C)(C)C(=O)NNC(=O)c1cc(C(C)(C)C)nn1Cc1ccccc1	-0.4
COC(=O)C1CN(CCO)CCS(=O)(=O)N1Cc1cccc(Cl)c1 (stereo not given)	-0.4
CCC(C)[C@H](NC(=O)[C@H](Cc1ccccc1)NC(=O)OC(C)(C)C)C(=O)NCc1ccccc1Br (stereo not given in full)	2.1
COc1ccc(CN2C(=O)c3cccnc3C2=O)cc1S(=O)(=O)NCc1ccc(C)cc1	-2.2
COc1cc(C2NC(=O)NC(C)=C2C(=O)OCC2CCCCC2)cc(Cl)c1O (stereo not given)	0.1
COc1cc2c(=O)n(CC3CCCO3)c(=O)n(CC(=O)Nc3cccc(Cl)c3)c2cc1OC (stereo not given)	10.4*	TTR inh HuH7=-27.5;TTR act confirm=-0.4
CCC[C@H]1[C@@H](OC(=O)NC(CC)CC)CC[C@@]23CCCN2C(=O)CCC[C@@H]13	0.6
Cc1ccc(CN2CCCCC(NC(=O)Nc3cccc([N+](=O)[O-])c3)C2=O)cc1 (stereo not given)	-1.5
Cc1noc(NC(=O)c2ccccc2C(F)(F)F)c1C#N	11.7*	TTR inh HuH7=-24.9;TTR act confirm=1.3
SMILES	TTR transcr act	others
Nc1ccccc1SCC(=O)Nc1cccc2ccccc12	-1.0
C[C@@H]1C[C@H]2O[C@@H]2/C=C\C=C\C(=O)Cc2cc(O)cc(O)c2C(=O)O1	-3.1
O=C(NCc1cccnc1)O[C@H]1CC[C@@]23CCCN2C(=O)CCC[C@H]3C1	1.2
CCN(CC)C(=O)C1=C(C)N(CCC2=CCCCC2)C(=O)C(CC(=O)NCCc2ccccn2)C1 (stereo not given)	23.9*	TTR inh HuH7=-8.8;TTR act confirm=-0.5
O=C(O)CCN1C(=O)/C(=C/c2cccc(OCc3ccc(F)cc3)c2)SC1=S	-1.2
Fc1c(-c2ccc3ncnc(NCc4cccs4)c3c2)ccc2c1OCO2	2.2
CCCC[C@H]1C2CC(OC(=O)Nc3cccc(C#N)c3)C(C2)[C@H]2CCCCN21 (stereo not given in full)	-2.2
Cn1cccc1CC(=O)N/N=C/C=C/c1ccccc1	3.7
O=C(c1ccc(Cl)cc1)N1CCN(c2ccccn2)CC1	-0.5
CCCc1cc(=O)[nH]c(SCC(=O)Nc2ccc3ccccc3c2)n1	0.6
COc1ccc(/C=C/c2nnc(NC(=O)COc3cccc(C)c3)s2)cc1	0.8
CN(C)CCCNC(=O)c1cc(C(=O)Cc2ccccc2)c[nH]1	21.3*	TTR inh HuH7=-10.9;TTR act confirm=-0.1
CC1=CC(=O)C(C(C)C)=C/C1=N\OS(=O)(=O)c1ccccc1	-6.5
O=Nc1ccccn1	1.2
CCN(CC(=O)Nc1c(F)cccc1F)C(=O)c1c(-c2ccccc2Cl)noc1C	-0.6
O=C(O)c1cc([N+](=O)[O-])cc2ccccc12	15.3*	TTR inh HuH7=-1.4;TTR act confirm=-0.5
CCOC(=O)C1(C(=O)OCC)Cc2c([nH]c3ccccc23)[C@]2(N1)C(=O)N(C)c1ccc(Br)cc12	-3.3
O=C(O)C1(C(=O)O)CCC2(CCCCC2)CC1	10.0*	TTR inh HuH7=-12.9;TTR act confirm=1.3
C[C@H](CO)N1C[C@H](C)[C@H](CN(C)S(=O)(=O)c2cccc(F)c2)Oc2cc(Br)ccc2S1(=O)=O	1.8
CN(C)CCCNC(=O)c1cc(C(=O)C2CCCCC2)c[nH]1	-0.3
CC(C)CCN(C(=O)c1ccncc1)c1c(N)n(Cc2ccccc2)c(=O)[nH]c1=O	1.7
Cc1ccccc1CN1CCCCC(NC(=O)c2ccc(F)cc2)C1=O (stereo not given)	-1.9
CCOC(=O)c1cc(/C(C)=N/OC(=O)c2ccc(Cl)cc2)on1	9.8*	TTR inh HuH7=-8.0;TTR act confirm=-0.5
C=CC[C@]1(O)C(=O)N(c2ccccc2)c2ccccc21	-0.7
c1ccc(Cn2ccc3ccc(-c4ccc5ccn(Cc6cccc(-c7ccsc7)c6)c5c4)cc32)cc1	0.1
SMILES	TTR transcr act	others
C=C(O[C@H]1[C@H](O)CC=C(C(=O)O)[C@@H]1O)C(=O)O	0.5
O=C(NNC(=O)c1cnccn1)c1ccc(Cl)cc1	-2.3
O=C(NCCc1ccccc1)OCc1cn(Cc2cc(F)cc(F)c2)nn1	-0.7
CCOC(=O)N/N=C/c1ccccc1OCc1ccc(Cl)cc1	-2.2
CN(C)CCCNC(=O)c1ccc(Cl)c(S(=O)(=O)N(C)c2ccccc2)c1	3.3
COc1ccc(NC(=O)Cn2c(=O)n(CC3CCCO3)c(=O)c3cc(OC)c(OC)cc32)c(OC)c1 (stereo not given)	-0.4
CN(C)CCCNC(=O)c1ccc(-c2ccccc2)cc1	22.0*	TTR inh HuH7=-10.0;TTR act confirm=0.1
Cc1cccc(N2CCN(C(=O)c3cc(S(=O)(=O)N(C)C)ccc3Cl)CC2)c1C	2.0
Cc1cc(C)c(/C([O-])=C(/C(=S)Nc2ccc(SC(F)F)cc2)[n+]2ccccc2)cc1C	-2.5
CN(C)[C@@H]1CCN(c2cccc3c2S(=O)(=O)N2CC[C@H](C2)O3)C1	0.0
CN(Cc1ccc(Cl)cc1Cl)C(=O)Cc1ccc(S(=O)(=O)N2CCOCC2)s1	20.5*	TTR inh HuH7=-5.5;TTR act confirm=-0.5
O=C(OCC#CCSc1nnc(-c2cccc3ccccc23)o1)c1ccccc1	1.8
